These results are taken from PubChem BioAssay (EPA / NIEHS).

Where “and” joins values, the source holds several entries; their conditions need not be identical. Equal values may be shown once. Records with an inconclusive call do not appear. Calls of active or inactive are those of the source. Rule for the calls: active = hit-call score of the fitted dose curve at least 0.9, where 1 is the maximum; inconclusive = response in the unintended direction; inactive = score below 0.9.

Sequence of Retinoic acid receptor RXR-alpha (Homo sapiens) (P19793 whole entry, looked up, the tested form may be a part): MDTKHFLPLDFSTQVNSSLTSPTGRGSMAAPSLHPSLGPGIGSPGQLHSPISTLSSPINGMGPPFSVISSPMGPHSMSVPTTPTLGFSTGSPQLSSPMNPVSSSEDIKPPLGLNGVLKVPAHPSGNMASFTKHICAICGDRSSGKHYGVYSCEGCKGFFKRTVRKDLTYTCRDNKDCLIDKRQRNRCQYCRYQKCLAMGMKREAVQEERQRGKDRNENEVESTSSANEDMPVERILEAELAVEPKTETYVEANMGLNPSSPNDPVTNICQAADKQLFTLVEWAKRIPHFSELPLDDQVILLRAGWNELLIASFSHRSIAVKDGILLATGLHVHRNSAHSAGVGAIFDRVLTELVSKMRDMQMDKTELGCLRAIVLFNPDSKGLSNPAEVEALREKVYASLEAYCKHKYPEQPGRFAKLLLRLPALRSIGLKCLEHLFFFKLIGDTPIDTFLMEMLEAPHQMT

The assay concerns the target Retinoic acid receptor RXR-alpha (Homo sapiens) (UniProt P19793). Kind of assay: OT_NURR1_NURR1RXRa_0480: Odyssey Thera (OT) 8-hour HEK293T Protein Complementation Assay for Nurr1/retinoid X receptor (RXR) (AID 2283385). The method, boiled down: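 HEK293T cells expressing Nurr1 and RXRα fused to reporter fragments were dosed with compound for 8 hours. Complex formation was read as fluorescence intensity and analysed as gain of signal against DMSO as baseline.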
Consider `O=c1ccc2ccccc2o1`, for which the call was inactive. On the same count and under the same terms, the result for `CCCCCCCCCCCO` reads “inactive”; that for `CCCCCCCCN(C)CCCCCCCC`, “inactive”.

On to `Cc1cccc2ccccc12`, for which the compound was classed as inactive. In the case of `CCCCCCCCOc1ccc(C(=O)c2ccccc2)c(O)c1`, the outcome was inactive. For `Cc1ncc(CO)c(CO)c1O`, the call was inactive.

Take `CCCCCCCCCCCCO`: the result was inactive. The term AC50 denotes the midpoint of the concentration-response curve, whichever way the signal moves. For `Cc1cc2c(cc1C(F)(F)F)N(C(=O)Nc1ccc(Oc3cccnc3C)nc1)CC2`, the AC50 is 29.2 µM (active). Consider `OC12N=C(c3ccccc3)SC1Cc1cc(Cl)ccc12` (stereo not given), for which the outcome was inactive.

On to `Clc1ccccc1C(c1ccccc1)(c1ccccc1)n1ccnc1`, for which the compound was classed as inactive. `CC(C)(c1cc(Br)c(O)c(Br)c1)c1cc(Br)c(O)c(Br)c1`: the AC50 was 20.6 µM (active) and 72.4 µM (active). On to `CCCCCCCCCC(=O)O`, for which the compound was classed as inactive.

`COc1cccc([C@H](O)C2CCN(CCc3ccc(F)cc3)CC2)c1OC`: the result was inactive.

Turning to `CO[C@H]1/C=C/O[C@@]2(C)Oc3c(C)c(O)c4c(O)c(c(/C=N/N5CCN(C)CC5)c(O)c4c3C2=O)NC(=O)/C(C)=C\C=C\[C@H](C)[C@H](O)[C@@H](C)[C@@H](O)[C@@H](C)[C@H](OC(C)=O)[C@@H]1C`, the compound was classed as inactive. Still for that read-out and setting: the result for `CCO[Si](CCCNC(N)=O)(OCC)OCC` reads “inactive”; that for `Oc1ccccc1`, “inactive”. Same read-out and setting: the result for `CC[C@@H]1C[C@H](N(Cc2cc(C(F)(F)F)cc(C(F)(F)F)c2)C(C)=O)c2cc(C(F)(F)F)ccc2N1C(=O)OC(C)C` reads “inactive”; that for `C[C@]12CC[C@@H]3c4ccc(O)cc4CC[C@H]3[C@@H]1CCC2=O`, “inactive”; that for `O=C=NCCCCCCN=C=O`, “inactive”.

Regarding `O=C(OCCCCCCOC(=O)c1ccccc1)c1ccccc1`, the outcome was inactive.
